Activity increase over dofetilide control, less the hit threshold data for 100 compounds are collected here from PubChem BioAssay AID1835 (Johns Hopkins Ion Channel Center, 2009).

Molecules are shown by their SMILES. The whole screen tested about 2,400 compounds, of which about 750 (31%) were called active. The list shows a part of the results. A number with no mark means an inactive call.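 How the source made its calls: active means median signal gain over dofetilide-blocked control wells reaching their mean plus 3 SD, so readout 1 at least 0; inactive means the rest.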

The target in the experiment is Voltage-gated inwardly rectifying potassium channel KCNH2 (Homo sapiens) (UniProt Q12809). Description: modulators restoring hERG flux under dofetilide – cell-based, thallium flux, duplicate retest, dofetilide IC70, confirmation (AID 1835). The conditions noted are these: hERG cell line, FluxOR thallium flux, dofetilide-blocked; at 10 µM; stronger effect = higher value. On the technique in general: The hERG channel carries a current that helps repolarise heart muscle cells.
Chain of Voltage-gated inwardly rectifying potassium channel KCNH2 (Homo sapiens) (Q12809 whole entry, looked up): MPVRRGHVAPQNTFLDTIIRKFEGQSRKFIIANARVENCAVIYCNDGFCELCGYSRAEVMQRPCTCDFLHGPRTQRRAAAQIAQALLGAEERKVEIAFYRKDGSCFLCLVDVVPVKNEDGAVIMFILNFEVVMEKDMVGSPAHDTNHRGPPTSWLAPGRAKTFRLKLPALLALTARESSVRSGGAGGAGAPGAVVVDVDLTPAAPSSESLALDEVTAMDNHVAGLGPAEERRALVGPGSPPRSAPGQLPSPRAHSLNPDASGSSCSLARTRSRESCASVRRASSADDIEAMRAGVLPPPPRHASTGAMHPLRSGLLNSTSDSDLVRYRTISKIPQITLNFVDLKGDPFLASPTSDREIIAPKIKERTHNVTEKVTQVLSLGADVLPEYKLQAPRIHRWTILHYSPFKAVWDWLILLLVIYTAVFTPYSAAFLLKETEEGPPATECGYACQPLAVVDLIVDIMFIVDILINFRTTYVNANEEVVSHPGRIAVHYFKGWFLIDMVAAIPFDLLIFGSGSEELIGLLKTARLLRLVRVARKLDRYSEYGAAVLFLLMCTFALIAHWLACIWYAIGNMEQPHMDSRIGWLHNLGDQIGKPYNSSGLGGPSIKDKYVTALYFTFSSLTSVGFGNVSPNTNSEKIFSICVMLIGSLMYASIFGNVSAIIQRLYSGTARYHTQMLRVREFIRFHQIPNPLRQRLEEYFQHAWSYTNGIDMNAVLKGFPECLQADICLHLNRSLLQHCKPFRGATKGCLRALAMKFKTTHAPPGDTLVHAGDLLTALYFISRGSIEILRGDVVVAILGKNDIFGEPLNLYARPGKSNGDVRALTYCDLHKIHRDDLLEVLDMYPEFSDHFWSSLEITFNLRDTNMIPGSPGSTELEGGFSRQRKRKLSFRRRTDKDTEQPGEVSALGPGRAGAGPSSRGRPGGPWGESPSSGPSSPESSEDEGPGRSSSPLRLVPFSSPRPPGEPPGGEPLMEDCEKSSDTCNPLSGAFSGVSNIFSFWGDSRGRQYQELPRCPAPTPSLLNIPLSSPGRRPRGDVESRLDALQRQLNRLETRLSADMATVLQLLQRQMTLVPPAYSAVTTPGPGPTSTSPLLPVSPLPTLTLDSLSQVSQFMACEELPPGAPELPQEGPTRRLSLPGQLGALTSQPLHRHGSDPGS
Consider `COCCNC(=O)C(c1ccc(C)o1)N(Cc1ccc(OC)cc1)C(=O)Cn1nnc2ccccc21` (stereo not given), for which the activity increase over dofetilide control, less the hit threshold was 4% (active).
In the case of `O=C1C(c2ccccc2)C(c2ccccc2)NC(c2ccccc2)C1c1ccccc1` (stereo not given), the activity increase over dofetilide control, less the hit threshold is -17%.
With `Cc1ccc(C(C)C)cc1OCC(=O)Nc1ccc(N2CCCCC2)cc1` the figure was -11%.
In the case of `CCOC(=O)c1c(C)[nH]c(C)c1S(=O)(=O)N1CCCCC1`, the activity increase over dofetilide control, less the hit threshold was 4% (active).
Consider `CCOc1ccc2nc(N3C(=O)/C(=C/c4ccc(Cl)cc4)NC3=S)sc2c1`, for which the activity increase over dofetilide control, less the hit threshold was 22% (active).
With `CCc1ccccc1NC(=O)CC1CS(=O)(=O)CC1CC(=O)Nc1ccccc1CC` (stereo not given), the activity increase over dofetilide control, less the hit threshold is -4%.
Turning to `CCc1ccc(NC(=O)C(=O)NNC(=O)c2cccc(OC)c2)cc1`, the activity increase over dofetilide control, less the hit threshold was 70% (active).
`CN(CC(=O)Nc1nc2ccccc2s1)S(=O)(=O)c1ccc(Cl)cc1`: the activity increase over dofetilide control, less the hit threshold was -17%.
With `Cc1ccc(C(=O)NC(=S)N(C)C2CCCCC2)cc1` the figure was 27% (active).
With `COc1cccc(N2CC(C(=O)Nc3nnc(SCC(=O)NCC4CCCO4)s3)CC2=O)c1` (stereo not given) the figure was -4%.
Regarding `Cc1ccc(C(=O)NC(=S)N(C)C2CCCCC2)cc1Br`, the activity increase over dofetilide control, less the hit threshold is -5%.
Take `O=C1NC2(CCCCCC2)C(=O)N1Cc1ccccc1`: the activity increase over dofetilide control, less the hit threshold is -2%.
For `CCOC(=O)c1sc(NC(=S)NC(=O)c2cccc(OC)c2)nc1C`, the activity increase over dofetilide control, less the hit threshold is 7% (active).
On to `COC(=O)CNc1nc(Cl)nc(Nc2ccc(C)cc2)n1`, for which the activity increase over dofetilide control, less the hit threshold is -7%.
For the compound `CCOC(=O)N1CCN(C(=O)c2ccc(CN(c3ccc(C)c(C)c3)S(C)(=O)=O)cc2)CC1`, the activity increase over dofetilide control, less the hit threshold was 8% (active).
On to `CCn1c(=S)[nH]c2c(c1=O)C(C)(C)Cc1ccccc1-2`, for which the activity increase over dofetilide control, less the hit threshold is 26% (active).
Then `COc1ccc(-c2nc(-c3ccccn3)ncc2S(C)(=O)=O)cc1`, with -15%.
For `CSc1ccc(/C=N/NC(=O)c2cccs2)cc1`, the activity increase over dofetilide control, less the hit threshold was -17%.
Then `C=CCOc1ccccc1/C=c1\sc2nc(=O)c(C)nn2c1=O`, with -7%.
With `CCOc1ccc2[nH]cc(S(=O)(=O)c3ccc(F)cc3)c(=O)c2c1`, the activity increase over dofetilide control, less the hit threshold was -19%.
For the compound `S=c1nn[nH]n1C12CC3CC(CC(C3)C1)C2`, the activity increase over dofetilide control, less the hit threshold is 27% (active).
Then `Cc1ccccc1CC(=O)NC1CCN(Cc2ccccc2)CC1`, with -1%; and `Cc1cccc(N2CCN(C(=O)CNC(=O)c3cccc([N+](=O)[O-])c3)CC2)c1C`, with 13% (active); and `Cc1cccc(/C=C2/S/C(=N/N=C3\CC4CCC3(C)C4(C)C)NC2=O)c1` (stereo not given), with 5% (active).
Take `Cc1cc(C(F)(F)F)n(-c2ccc(N)cc2)n1`: the activity increase over dofetilide control, less the hit threshold was -5%.
As to `CC(=O)c1c(NC(=O)c2ccccc2)[nH]c(-c2ccccc2)nc1=S`, the activity increase over dofetilide control, less the hit threshold is 24% (active).
Turning to `CCOC(=O)C(=CNc1ccc(N2CCOCC2)cc1)C(=O)OCC`, the activity increase over dofetilide control, less the hit threshold is 0%.
Regarding `O=C(O)c1cc(/C=N\O)ccc1OCc1ccccc1`, the activity increase over dofetilide control, less the hit threshold was -9%.
Consider `CCOC(=O)N1CCN(C(=O)CSc2nc3c([nH]c4ccccc43)c(=O)n2CC)CC1`, for which the activity increase over dofetilide control, less the hit threshold is 0%.
As to `Oc1c(N=NC(=S)Nc2ccccc2F)c2ccccc2n1Cc1ccc(Cl)cc1`, the activity increase over dofetilide control, less the hit threshold is -2%.
Turning to `CC(C)n1c(=S)[nH]c2scc(-c3cccs3)c2c1=O`, the activity increase over dofetilide control, less the hit threshold was 79% (active).
Turning to `Oc1ccc(N2CCN(C(c3cccnc3)c3nnnn3Cc3ccccc3)CC2)cc1` (stereo not given), the activity increase over dofetilide control, less the hit threshold was 0%.
For `COc1ccc(C(=O)N2CCN(Cc3ccc4c(c3)OCO4)CC2)cc1[N+](=O)[O-]`, the activity increase over dofetilide control, less the hit threshold is -7%.
With `Nc1nc2n(n1)C(=O)CC(c1ccc(Cl)cc1)N2` (stereo not given) the figure was -10%.
Turning to `COc1ccc(Cc2c(O)nc(SCC(=O)NC(C)(C)C)[nH]c2=O)cc1`, the activity increase over dofetilide control, less the hit threshold was -17%.
Take `O=C1NC(=O)C2(COC(c3cccc([N+](=O)[O-])c3)OC2)S1` (stereo not given): the activity increase over dofetilide control, less the hit threshold was -12%.
Then `C/C(=N\Nc1nc(C)c(C)s1)c1ccc([N+](=O)[O-])cc1`, with 22% (active); and `N#Cc1cccc(N=c2ssnc2Cl)c1`, with -32%; and `CCN(CC)C(=O)CN1C(=O)c2cccc3cccc(c23)C1=O`, with -15%.
Consider `COC(=O)CC1C(=O)NCCN1C(=S)NC(=O)c1sc2ccccc2c1Cl` (stereo not given), for which the activity increase over dofetilide control, less the hit threshold is -1%.
Take `CN(C(=S)NC(=O)c1ccc(F)cc1)C1CCCCC1`: the activity increase over dofetilide control, less the hit threshold is 6% (active).
Then `O=C(Cn1c(=O)c2cccn2c2ccccc21)NCCc1ccc(Cl)cc1`, with -16%; and `O=C(NC(=S)N1CCN(Cc2ccc3c(c2)OCO3)CC1)c1cccc(Br)c1`, with 48% (active).
Then `O=C(c1cccs1)N1CCN=C1SCc1ccccc1`, with -20%; and `Cc1ccc(NC(=O)CN2C(=O)S/C(=C\c3cccn3-c3cccc(C(=O)O)c3)C2=O)c(C)c1`, with -4%.
With `C/C(=N/NC(=S)Nc1cccc(C)c1)c1cccc([N+](=O)[O-])c1` the figure was -1%; with `O=C1C2CC=CCC2C(=O)N1c1ccc(Cc2ccncc2)cc1` (stereo not given), 3% (active); with `Cc1cccc(N/C(N)=N/c2nc(C)cc(=O)[nH]2)c1`, -9%.
As for `O=C(NC1CCCC1)C(c1ccncc1)N(Cc1ccccc1F)C(=O)c1csnn1` (stereo not given), the activity increase over dofetilide control, less the hit threshold was -1%.
Consider `COc1cccc(C=NCC(C)N=Cc2cccc(OC)c2O)c1O` (stereo not given), for which the activity increase over dofetilide control, less the hit threshold was 7% (active).
Take `Cc1[nH]c(=O)[nH]c(=O)c1S(=O)(=O)N1CCC(C(=O)NC(C)c2ccccc2)CC1` (stereo not given): the activity increase over dofetilide control, less the hit threshold was -4%.
On to `Cc1cc(C)c(S(=O)(=O)Nc2cccc(-n3cnnn3)c2)c(C)c1`, for which the activity increase over dofetilide control, less the hit threshold is -14%.
With `Cc1ccsc1/C=N/NC(=O)CNC(=O)c1ccccc1` the figure was -2%.
As for `Oc1c(Br)cc(Br)cc1C=Nc1cccc2ncccc12`, the activity increase over dofetilide control, less the hit threshold was -7%.
As for `O=C(CCC(=O)Nc1ccccc1)NNC(=O)c1ccco1`, the activity increase over dofetilide control, less the hit threshold is -12%.
As for `Cc1cccc2nc(-c3cccnc3)c(NCCC(C)C)n12`, the activity increase over dofetilide control, less the hit threshold is -70%.
As to `CC/C(=N\NC(=O)c1nnn(-c2nonc2N)c1-c1cccs1)c1ccccc1`, the activity increase over dofetilide control, less the hit threshold is -4%.
With `Cc1cc(C)n2nc(SCC(=O)NC3CCCCC3C)nc2n1` (stereo not given), the activity increase over dofetilide control, less the hit threshold was -19%.
With `Cc1ccc(C)c(NC(=O)CCN2C(=O)[C@@H]3Cc4ccccc4CN3C2=O)c1` the figure was -17%.
Consider `CC1=C(C)CS(=O)N(c2ccc(S(N)(=O)=O)cc2)C1` (stereo not given), for which the activity increase over dofetilide control, less the hit threshold was -3%.
In the case of `Cc1cc(=S)nc(-c2ccccn2)[nH]1`, the activity increase over dofetilide control, less the hit threshold was -7%.
With `O=C(COC(=O)C1CCC(=O)N1)Nc1cc(Cl)ccc1Cl` (stereo not given), the activity increase over dofetilide control, less the hit threshold was -13%.
Regarding `COc1ccc(-n2c(SCC#N)nnc2-c2cccnc2)cc1`, the activity increase over dofetilide control, less the hit threshold was -26%.
With `C=CCn1c(N2CCCCCC2)nc2c1c(=O)n(C)c(=O)n2C`, the activity increase over dofetilide control, less the hit threshold was -7%.
Then `CC(=O)N1CCCc2cc(S(=O)(=O)NCc3ccc(C)cc3)ccc21`, with -1%; and `O=C(NC(=S)Nc1ccccc1N1CCCCC1)c1cccs1`, with 11% (active).
With `O=C(COc1ccc2ccccc2c1)NNC(=O)C(=O)Nc1ccccc1`, the activity increase over dofetilide control, less the hit threshold was 55% (active).
For `O=C(/C=C/c1ccccc1)c1cc(Br)ccc(=O)c1O`, the activity increase over dofetilide control, less the hit threshold was 19% (active).
Turning to `Cc1ccc(NC(=O)c2cc(NC(=O)/C=C\C(=O)O)ccc2N2CCCCC2)cc1`, the activity increase over dofetilide control, less the hit threshold is -11%.
On to `Cc1[nH]n(-c2cccc3ccccc23)c(=O)c1/C=N/c1sc2c(c1C#N)CCC2`, for which the activity increase over dofetilide control, less the hit threshold was 3% (active).
For `Cc1ccc(CNS(=O)(=O)c2ccc(C(F)(F)F)cc2)n1C`, the activity increase over dofetilide control, less the hit threshold is -18%.
With `CCOc1ccccc1NC(=O)C(=O)CC(=O)c1cccc(OC)c1` the figure was 7% (active).
With `Cc1ccsc1/C=C1/SC(=O)N(CC(=O)N2CCCC2)C1=O` the figure was -4%; with `Cc1ccc(NC(=S)NC(=O)c2cncc(Br)c2)cc1Cl`, -13%; with `N#CCCn1cc(/C=N/NC(=O)c2ccncc2)c(-c2ccc(F)cc2)n1`, -2%.
With `O=C(COc1ccc2ccccc2c1Br)Nc1cccnc1` the figure was 31% (active); with `CCCCCC(=O)NNC(=S)NC(=O)c1ccc([N+](=O)[O-])cc1`, -24%; with `O=C(O)c1cc(N/N=C/c2ccc(-c3ccccc3)cc2)ccc1Cl`, -16%.
As for `CCOc1cc(N2CCCC2)ccc1[N+](=O)[O-]`, the activity increase over dofetilide control, less the hit threshold is -3%.
`CCOC(=O)c1sc(NC(=S)NC(=O)c2ccccc2)nc1C`: the activity increase over dofetilide control, less the hit threshold was 36% (active).
For the compound `CN(Cc1ccccc1)C(=O)CCc1ccccc1`, the activity increase over dofetilide control, less the hit threshold is 12% (active).
Regarding `CCOC(=O)c1[nH]cnc1C(=O)Nc1ccc([N+](=O)[O-])cc1`, the activity increase over dofetilide control, less the hit threshold was -13%.
With `Clc1cccc(-c2ccc(C=Nc3ccc(N4CCOCC4)cc3)o2)c1Cl` the figure was -12%.
Turning to `O=c1c2ccc(Cl)cc2nc(-c2cccc(C(F)(F)F)c2)n1O`, the activity increase over dofetilide control, less the hit threshold was 94% (active).
Regarding `CC1Cc2ccccc2N1C(=S)NC(=O)c1ccco1` (stereo not given), the activity increase over dofetilide control, less the hit threshold was 6% (active).
On to `COc1ccc(CCNC(=O)C(=O)Nc2ccc3c(c2)OCO3)cc1OC`, for which the activity increase over dofetilide control, less the hit threshold is -22%.
As to `Cc1ccc(NC(=S)N2CCN(c3ccccc3F)CC2)c(C)c1`, the activity increase over dofetilide control, less the hit threshold is -8%.
On to `CCNC(=S)Nc1nc2c(cc1C(=O)OCC)CCCC2`, for which the activity increase over dofetilide control, less the hit threshold was 2% (active).
For the compound `Cn1c(O)c(N=Nc2nc(-c3ccccc3)cs2)c2ccccc21`, the activity increase over dofetilide control, less the hit threshold is 65% (active).
Turning to `Cc1cc(=O)[nH]c(=S)n1-c1ccccc1`, the activity increase over dofetilide control, less the hit threshold was -14%.
In the case of `Cc1ccc(OCCC(=O)OC(C)C(=O)Nc2ccc(Cl)cn2)cc1` (stereo not given), the activity increase over dofetilide control, less the hit threshold is -11%.
Take `CCOc1ccc(NC(=O)CN(C)C(=O)c2c(-c3c(F)cccc3Cl)noc2C)cc1OCC`: the activity increase over dofetilide control, less the hit threshold is -7%.
Turning to `COc1ccccc1C(=O)NNC(=O)C(=O)NCc1ccccc1`, the activity increase over dofetilide control, less the hit threshold was 16% (active).
Turning to `O=C(N/N=C/c1ccc(OC(F)F)cc1)C1=COCCO1`, the activity increase over dofetilide control, less the hit threshold is -8%.
Consider `CN(C)/C=C/C(=O)c1ccc(Cl)cc1Cl`, for which the activity increase over dofetilide control, less the hit threshold is -11%.
Consider `COc1ccc(NC(=O)C(=O)NNC(=O)COc2ccc(Cl)cc2)c(OC)c1`, for which the activity increase over dofetilide control, less the hit threshold was 30% (active).
In the case of `CC1Cc2cc(S(=O)(=O)NCc3ccccc3)ccc2N1C(=O)C1CCC1` (stereo not given), the activity increase over dofetilide control, less the hit threshold was -22%.
With `CCOC(=O)N1CCN(c2c(-c3ccc(C)c(C)c3)c(=O)c2=O)CC1` the figure was 1% (active); with `O=C(N/N=C/c1ccccn1)c1sc2ccccc2c1Cl`, -27%; with `Cc1cccc(NC(=S)N/N=C2/CCCCc3ccccc32)c1`, -11%.
